Experiments:
Experiment in all cases: log2 ratio of Biotin-Ahx-Ub-VS probe labelling (fragment/DMSO); higher = less target engagement (more negative = stronger competition), active = hit call of the paper (q ≤ 0.05, log2 ratio ≤ -1)
Conditions in all cases: compound concentration: 200 uM; treatment time: 3 h
USP42 = molecular target: T1, USP42 (UniProt Q9H9J4)
T1 sequence (whole entry): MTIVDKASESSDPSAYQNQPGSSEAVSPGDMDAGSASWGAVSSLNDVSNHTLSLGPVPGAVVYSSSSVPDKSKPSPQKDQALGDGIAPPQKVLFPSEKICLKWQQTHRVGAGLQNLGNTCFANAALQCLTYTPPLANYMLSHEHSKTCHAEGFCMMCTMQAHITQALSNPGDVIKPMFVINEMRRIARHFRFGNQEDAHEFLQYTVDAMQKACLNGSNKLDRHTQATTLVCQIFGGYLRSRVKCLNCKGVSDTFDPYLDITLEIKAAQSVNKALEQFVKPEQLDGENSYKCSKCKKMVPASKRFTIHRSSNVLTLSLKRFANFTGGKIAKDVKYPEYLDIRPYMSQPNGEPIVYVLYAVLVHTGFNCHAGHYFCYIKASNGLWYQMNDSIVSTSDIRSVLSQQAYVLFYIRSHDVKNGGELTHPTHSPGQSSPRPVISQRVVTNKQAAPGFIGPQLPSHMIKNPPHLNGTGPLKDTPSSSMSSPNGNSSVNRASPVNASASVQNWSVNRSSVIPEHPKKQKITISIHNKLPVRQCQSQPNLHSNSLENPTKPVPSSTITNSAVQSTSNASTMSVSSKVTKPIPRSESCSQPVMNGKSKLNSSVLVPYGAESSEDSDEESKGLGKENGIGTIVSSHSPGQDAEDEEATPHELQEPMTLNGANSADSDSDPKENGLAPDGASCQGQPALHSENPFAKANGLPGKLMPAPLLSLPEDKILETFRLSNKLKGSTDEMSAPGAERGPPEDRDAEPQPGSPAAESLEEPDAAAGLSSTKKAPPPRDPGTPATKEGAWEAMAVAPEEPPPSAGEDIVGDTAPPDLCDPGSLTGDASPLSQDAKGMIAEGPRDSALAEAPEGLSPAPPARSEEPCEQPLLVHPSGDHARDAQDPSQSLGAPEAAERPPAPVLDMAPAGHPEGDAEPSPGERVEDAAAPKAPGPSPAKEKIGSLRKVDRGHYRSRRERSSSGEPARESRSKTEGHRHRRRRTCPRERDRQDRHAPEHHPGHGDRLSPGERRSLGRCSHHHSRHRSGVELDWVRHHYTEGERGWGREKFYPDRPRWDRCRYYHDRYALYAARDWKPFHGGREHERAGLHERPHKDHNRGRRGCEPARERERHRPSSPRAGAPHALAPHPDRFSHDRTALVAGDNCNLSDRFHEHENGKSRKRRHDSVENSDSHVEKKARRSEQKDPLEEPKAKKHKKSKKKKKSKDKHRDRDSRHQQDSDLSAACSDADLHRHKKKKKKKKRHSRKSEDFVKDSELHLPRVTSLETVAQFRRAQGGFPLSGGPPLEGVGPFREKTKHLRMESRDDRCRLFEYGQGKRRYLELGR
Method in brief: (§1)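 Fragment (200 µM) or vehicle was incubated for 3 h with triplicate HEK293T lysate samples of 495 µg, which were then treated with Biotin-Ahx-Ub-VS at 0.5 µM final for 1 h. Labelled DUBs were enriched on NeutrAvidin, digested with LysC and trypsin, and analysed by diaPASEF LC-MS/MS. Values are average log2 fragment/vehicle ratios from an unpaired t-test on global-median-normalised Spectronaut label-free quantities, using proteins with ≥2 unique peptides.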

USP46 = USP46 (UniProt P62068)
Chain of USP46 (P62068 whole entry): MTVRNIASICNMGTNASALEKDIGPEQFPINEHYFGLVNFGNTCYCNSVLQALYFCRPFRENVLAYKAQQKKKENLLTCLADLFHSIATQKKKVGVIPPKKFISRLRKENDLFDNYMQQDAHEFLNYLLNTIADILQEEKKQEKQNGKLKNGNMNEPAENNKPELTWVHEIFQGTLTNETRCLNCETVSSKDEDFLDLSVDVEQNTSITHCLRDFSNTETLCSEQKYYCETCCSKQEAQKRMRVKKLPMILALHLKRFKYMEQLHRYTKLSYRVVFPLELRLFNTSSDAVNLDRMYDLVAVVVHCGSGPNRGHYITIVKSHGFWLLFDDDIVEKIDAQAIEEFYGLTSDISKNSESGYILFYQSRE
Method in brief: as §1

USP47 = molecular target: T2, USP47 (UniProt Q96K76)
T2 sequence (whole entry): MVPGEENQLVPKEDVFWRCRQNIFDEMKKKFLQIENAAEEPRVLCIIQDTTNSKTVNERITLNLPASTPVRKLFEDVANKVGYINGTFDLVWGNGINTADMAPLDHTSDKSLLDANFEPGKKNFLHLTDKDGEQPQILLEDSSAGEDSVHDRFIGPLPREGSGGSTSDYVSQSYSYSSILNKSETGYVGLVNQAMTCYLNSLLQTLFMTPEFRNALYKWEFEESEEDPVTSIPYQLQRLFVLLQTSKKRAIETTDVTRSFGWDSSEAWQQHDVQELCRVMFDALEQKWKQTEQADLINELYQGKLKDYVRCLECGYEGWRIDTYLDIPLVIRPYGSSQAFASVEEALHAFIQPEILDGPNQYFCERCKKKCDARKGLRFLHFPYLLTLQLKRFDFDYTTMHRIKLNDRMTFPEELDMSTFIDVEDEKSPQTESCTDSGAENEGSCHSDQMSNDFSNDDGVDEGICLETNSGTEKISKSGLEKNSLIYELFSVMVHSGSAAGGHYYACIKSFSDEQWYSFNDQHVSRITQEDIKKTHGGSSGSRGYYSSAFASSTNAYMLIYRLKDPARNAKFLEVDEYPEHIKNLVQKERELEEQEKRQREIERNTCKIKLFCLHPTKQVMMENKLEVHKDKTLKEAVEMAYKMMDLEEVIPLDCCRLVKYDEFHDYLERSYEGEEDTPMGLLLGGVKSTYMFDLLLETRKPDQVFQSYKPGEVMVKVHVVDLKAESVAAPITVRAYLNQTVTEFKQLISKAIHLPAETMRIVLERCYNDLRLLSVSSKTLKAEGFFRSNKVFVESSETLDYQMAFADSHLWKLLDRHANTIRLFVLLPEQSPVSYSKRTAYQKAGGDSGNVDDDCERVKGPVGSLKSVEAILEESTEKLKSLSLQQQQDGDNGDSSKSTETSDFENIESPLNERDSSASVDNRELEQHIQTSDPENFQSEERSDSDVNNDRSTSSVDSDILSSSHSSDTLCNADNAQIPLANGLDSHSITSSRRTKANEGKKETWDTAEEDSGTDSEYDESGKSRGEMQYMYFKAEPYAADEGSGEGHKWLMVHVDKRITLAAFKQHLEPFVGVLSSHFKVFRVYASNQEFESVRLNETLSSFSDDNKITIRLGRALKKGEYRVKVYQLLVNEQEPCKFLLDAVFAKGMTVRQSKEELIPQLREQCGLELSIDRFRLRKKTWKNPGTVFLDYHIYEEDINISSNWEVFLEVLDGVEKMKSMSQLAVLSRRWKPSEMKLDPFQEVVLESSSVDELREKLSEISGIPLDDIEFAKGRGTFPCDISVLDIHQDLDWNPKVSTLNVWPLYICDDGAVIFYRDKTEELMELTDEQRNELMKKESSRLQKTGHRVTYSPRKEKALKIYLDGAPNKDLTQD
Method in brief: as §1

USP48 = molecular target: T3, USP48 (UniProt Q86UV5)
T3 sequence (whole entry): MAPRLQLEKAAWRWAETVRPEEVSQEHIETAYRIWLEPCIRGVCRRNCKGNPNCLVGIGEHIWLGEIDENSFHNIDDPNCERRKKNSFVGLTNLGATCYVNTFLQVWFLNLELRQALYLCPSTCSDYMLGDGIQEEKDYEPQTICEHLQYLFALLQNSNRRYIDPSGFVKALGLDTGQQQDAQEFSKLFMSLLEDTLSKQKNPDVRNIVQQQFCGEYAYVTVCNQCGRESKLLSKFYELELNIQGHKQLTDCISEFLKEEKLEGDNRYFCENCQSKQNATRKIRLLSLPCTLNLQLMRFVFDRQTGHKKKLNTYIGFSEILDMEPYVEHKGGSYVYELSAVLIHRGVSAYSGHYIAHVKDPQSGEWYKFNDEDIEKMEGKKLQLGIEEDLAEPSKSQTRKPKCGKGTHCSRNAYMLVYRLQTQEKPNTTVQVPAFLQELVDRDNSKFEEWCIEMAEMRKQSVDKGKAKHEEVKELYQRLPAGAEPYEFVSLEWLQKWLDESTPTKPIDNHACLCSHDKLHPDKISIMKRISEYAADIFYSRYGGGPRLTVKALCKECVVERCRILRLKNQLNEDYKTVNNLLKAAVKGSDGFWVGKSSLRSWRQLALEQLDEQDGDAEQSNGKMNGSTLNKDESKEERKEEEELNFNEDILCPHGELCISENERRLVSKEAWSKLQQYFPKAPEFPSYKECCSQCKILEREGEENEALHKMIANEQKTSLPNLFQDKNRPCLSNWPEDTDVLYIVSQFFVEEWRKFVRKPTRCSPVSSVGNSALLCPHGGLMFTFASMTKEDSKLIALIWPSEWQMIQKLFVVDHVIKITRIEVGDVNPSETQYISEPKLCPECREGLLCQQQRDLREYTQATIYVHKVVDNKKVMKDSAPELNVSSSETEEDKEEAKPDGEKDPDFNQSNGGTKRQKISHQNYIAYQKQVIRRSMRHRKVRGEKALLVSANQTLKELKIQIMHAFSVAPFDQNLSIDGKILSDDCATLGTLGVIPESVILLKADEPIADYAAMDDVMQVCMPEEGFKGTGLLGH
Method in brief: as §1

USP5 = molecular target: T4, USP5 (UniProt P45974)
T4 sequence (whole entry): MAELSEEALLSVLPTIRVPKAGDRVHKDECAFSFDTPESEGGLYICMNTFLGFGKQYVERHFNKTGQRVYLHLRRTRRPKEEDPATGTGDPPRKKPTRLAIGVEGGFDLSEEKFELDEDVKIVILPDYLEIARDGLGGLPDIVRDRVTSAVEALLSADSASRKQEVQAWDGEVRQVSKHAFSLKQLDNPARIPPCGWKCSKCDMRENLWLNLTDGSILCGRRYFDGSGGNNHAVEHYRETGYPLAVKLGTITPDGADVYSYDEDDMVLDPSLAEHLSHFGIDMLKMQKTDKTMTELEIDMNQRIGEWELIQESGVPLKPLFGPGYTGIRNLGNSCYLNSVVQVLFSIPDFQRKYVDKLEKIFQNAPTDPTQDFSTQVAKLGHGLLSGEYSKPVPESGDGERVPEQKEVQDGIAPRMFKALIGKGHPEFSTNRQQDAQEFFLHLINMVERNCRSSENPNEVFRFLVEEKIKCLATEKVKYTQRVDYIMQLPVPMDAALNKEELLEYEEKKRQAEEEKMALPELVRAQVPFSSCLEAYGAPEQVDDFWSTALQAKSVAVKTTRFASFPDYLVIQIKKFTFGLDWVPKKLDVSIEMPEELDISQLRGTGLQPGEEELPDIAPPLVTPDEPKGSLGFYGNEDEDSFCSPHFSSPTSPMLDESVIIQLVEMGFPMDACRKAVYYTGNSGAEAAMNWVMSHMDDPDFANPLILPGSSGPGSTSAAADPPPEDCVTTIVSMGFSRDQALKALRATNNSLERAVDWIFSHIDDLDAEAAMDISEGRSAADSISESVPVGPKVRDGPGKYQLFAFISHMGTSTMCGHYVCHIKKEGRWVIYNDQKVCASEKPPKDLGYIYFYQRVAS
Method in brief: as §1

USP54 = USP54 (UniProt Q70EL1)
Chain of USP54 (Q70EL1 whole entry): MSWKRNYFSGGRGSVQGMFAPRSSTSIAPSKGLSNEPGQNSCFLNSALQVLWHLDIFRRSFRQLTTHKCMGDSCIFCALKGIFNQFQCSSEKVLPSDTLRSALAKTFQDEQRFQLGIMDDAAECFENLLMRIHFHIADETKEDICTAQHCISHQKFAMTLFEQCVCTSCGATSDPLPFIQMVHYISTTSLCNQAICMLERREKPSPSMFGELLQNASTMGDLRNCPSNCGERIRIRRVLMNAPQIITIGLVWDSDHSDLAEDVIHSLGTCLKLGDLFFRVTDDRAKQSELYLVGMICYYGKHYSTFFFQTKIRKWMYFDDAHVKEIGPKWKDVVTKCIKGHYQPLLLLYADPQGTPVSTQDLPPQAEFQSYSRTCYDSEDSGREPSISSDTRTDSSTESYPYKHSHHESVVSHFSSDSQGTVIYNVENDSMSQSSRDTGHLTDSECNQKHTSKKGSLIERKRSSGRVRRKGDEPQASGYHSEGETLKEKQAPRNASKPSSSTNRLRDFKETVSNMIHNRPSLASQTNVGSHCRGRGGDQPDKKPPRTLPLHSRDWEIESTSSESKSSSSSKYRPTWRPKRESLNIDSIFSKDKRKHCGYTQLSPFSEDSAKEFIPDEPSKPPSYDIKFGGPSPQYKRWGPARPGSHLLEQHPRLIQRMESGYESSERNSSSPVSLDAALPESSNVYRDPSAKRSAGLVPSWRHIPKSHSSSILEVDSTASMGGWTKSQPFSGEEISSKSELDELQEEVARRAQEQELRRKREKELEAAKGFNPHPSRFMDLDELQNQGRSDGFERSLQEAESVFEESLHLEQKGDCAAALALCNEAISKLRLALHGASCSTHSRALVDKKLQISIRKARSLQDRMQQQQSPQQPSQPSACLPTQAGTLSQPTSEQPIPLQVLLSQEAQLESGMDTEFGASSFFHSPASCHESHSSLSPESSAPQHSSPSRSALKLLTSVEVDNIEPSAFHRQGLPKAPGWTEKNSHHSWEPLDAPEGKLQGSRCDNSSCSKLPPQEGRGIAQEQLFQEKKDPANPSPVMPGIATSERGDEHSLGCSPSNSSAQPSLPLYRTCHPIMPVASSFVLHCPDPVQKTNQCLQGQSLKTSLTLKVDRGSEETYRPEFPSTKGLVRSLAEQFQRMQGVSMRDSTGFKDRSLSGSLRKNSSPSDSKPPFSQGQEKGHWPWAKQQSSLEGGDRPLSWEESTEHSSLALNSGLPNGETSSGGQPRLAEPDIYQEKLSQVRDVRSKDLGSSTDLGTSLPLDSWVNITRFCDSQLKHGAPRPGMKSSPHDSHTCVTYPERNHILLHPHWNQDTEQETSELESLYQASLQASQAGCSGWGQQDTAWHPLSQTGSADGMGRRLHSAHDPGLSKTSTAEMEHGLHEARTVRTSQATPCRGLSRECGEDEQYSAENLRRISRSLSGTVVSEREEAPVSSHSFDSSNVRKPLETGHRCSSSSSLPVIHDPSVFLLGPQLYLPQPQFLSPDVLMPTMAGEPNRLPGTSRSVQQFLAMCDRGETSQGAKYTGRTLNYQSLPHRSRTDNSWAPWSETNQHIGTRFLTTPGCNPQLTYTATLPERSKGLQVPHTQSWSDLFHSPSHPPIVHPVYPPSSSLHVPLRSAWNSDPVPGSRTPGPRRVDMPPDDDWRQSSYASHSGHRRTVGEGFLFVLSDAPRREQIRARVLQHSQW
Method in brief: as §1

USP7 = USP7 (UniProt Q93009)
Chain of USP7 (Q93009 whole entry, looked up): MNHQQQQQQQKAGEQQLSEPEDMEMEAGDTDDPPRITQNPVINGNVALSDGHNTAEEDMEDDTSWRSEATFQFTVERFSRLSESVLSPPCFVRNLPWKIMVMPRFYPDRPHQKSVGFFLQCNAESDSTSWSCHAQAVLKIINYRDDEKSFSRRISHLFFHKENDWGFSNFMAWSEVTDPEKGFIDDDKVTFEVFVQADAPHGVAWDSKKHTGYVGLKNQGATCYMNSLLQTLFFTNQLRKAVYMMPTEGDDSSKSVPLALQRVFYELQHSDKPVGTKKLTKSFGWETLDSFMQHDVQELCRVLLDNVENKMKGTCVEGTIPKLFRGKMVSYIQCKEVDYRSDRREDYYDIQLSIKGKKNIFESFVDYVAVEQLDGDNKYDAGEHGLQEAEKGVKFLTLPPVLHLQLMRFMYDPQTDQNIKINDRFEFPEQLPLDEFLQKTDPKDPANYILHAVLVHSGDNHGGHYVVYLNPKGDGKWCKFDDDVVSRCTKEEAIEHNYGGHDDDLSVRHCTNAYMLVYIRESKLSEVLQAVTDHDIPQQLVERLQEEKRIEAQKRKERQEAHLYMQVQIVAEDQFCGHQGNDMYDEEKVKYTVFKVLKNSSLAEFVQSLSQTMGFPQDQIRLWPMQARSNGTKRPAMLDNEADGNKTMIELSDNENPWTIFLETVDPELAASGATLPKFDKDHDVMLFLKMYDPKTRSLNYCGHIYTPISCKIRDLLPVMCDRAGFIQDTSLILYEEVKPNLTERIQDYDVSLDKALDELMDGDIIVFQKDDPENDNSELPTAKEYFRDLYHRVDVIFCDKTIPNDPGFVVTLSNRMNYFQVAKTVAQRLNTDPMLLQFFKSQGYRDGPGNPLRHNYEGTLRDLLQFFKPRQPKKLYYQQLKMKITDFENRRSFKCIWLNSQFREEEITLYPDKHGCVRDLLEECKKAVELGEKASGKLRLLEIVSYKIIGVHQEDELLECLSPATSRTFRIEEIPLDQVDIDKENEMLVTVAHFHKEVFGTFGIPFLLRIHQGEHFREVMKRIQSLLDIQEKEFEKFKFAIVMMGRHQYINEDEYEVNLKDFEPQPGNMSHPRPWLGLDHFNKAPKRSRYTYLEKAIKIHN
Method in brief: as §1

USP8 = molecular target: T5, USP8 (UniProt P40818)
T5 sequence (whole entry): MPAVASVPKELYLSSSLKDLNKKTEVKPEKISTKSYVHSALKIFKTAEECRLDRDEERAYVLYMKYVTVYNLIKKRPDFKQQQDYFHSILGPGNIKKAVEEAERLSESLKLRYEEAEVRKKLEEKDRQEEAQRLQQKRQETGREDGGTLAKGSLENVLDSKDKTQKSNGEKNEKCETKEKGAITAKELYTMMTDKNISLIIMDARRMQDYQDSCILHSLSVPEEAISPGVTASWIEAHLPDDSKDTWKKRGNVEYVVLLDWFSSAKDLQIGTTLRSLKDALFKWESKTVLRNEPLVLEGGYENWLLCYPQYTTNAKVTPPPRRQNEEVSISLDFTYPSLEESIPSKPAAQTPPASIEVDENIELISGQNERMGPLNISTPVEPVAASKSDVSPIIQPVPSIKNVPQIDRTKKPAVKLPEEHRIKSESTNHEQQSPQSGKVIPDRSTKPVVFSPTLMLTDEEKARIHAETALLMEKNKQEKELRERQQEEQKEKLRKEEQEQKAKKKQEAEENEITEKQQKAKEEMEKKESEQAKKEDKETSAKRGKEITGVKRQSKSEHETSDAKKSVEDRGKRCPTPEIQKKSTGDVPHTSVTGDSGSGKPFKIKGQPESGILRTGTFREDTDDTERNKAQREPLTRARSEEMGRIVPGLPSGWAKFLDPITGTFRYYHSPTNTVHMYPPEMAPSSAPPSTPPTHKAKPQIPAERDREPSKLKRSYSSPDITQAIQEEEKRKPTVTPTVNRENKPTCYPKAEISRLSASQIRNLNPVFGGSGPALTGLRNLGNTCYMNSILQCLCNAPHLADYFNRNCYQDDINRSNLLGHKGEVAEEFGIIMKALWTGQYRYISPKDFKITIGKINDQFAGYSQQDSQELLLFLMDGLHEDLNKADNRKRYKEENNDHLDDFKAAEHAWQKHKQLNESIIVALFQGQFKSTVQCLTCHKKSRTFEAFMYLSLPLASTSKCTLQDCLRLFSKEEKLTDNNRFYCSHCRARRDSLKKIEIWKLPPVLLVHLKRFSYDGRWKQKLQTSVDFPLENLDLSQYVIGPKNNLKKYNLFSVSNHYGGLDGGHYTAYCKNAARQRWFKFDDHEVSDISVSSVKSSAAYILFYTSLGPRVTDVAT
Method in brief: as §1

Measured: log2 ratio of Biotin-Ahx-Ub-VS probe labelling

C/C(=C\CNC(=O)CCl)c1cnn(C)c1.Cl
inactive: USP42 0.377 | USP46 -0.21 | USP47 -0.51 | USP48 -0.224 | USP5 -0.543 | USP54 -0.0188 | USP7 -0.224 | USP8 0.115

Reference: the supplement of paper PMC11732987, “Enantioselective OTUD7B fragment discovery through chemoproteomics screening and high-throughput optimisation” (Communications Chemistry, 2025)
